According to PubChem BioAssay AID2284123 (EPA ToxCast):
The source made the active and inactive calls. The calls were made as follows: active = hit-call score of the fitted dose curve at least 0.9, where 1 is the maximum; inactive = score below 0.9.

Each compound was assayed against human PDE10A2 Phosphodiesterase, PDE10A (gene 10846) (UniProt Q9Y233) (assay: ERF_FR_ENZ_hPDE10A: Eurofins (ERF) Enzymatic LeadHunter Assay for human PDE10A2 Phosphodiesterase).
Procedure: ERF_FR_ENZ_hPDE10A is a biochemical, single-readout assay that uses extracted gene-proteins in a cell-free assay. Measurements were taken 0.33 hour after chemical dosing in a 96-well plate. See PDE10A2 Human Phosphodiesterase Enzymatic Assay, Cerep.ERF_FR_ENZ_hPDE10A is an assay component calculated from the ERF_FR_ENZ_hPDE10A assay. It is designed to measure enzyme activity using a type of enzyme reporter as detected by scintillation counting with radiometry technology.Data from the assay component ERF_FR_ENZ_hPDE10A was analyzed at the assay endpoint, ERF_FR_ENZ_hPDE10A, in the positive analysis fitting direction relative to DMSO as the negative control and baseline of activity. Using a type of enzyme reporter, loss-of-signal activity can be used to understand changes in enzymatic activity as they relate to gene PDE10A. To generalize the intended target to other relatable targets, this assay endpoint is annotated to the phosphodiesterase intended target family, where the subfamily is cyclic nucleotide signaling.
Human cells are incubated for 20 minutes at room temprature with [3H]cAMP + cAMP (0.2uM) as sunstrate and Papaverine as control inhibitor. Test Sample Requirements: Minimum for 1) Screen: 60 ul of 10 mM stock -OR- 1 mg (pre-weighed) for 10 uM final testing. 2) Dose Response: 90 ul of 10 mM stock -OR- 1 mg (pre-weighed) for a top concentration at 10 uM.

Sequence of human PDE10A2 Phosphodiesterase, PDE10A (gene 10846) (Q9Y233 whole entry, looked up): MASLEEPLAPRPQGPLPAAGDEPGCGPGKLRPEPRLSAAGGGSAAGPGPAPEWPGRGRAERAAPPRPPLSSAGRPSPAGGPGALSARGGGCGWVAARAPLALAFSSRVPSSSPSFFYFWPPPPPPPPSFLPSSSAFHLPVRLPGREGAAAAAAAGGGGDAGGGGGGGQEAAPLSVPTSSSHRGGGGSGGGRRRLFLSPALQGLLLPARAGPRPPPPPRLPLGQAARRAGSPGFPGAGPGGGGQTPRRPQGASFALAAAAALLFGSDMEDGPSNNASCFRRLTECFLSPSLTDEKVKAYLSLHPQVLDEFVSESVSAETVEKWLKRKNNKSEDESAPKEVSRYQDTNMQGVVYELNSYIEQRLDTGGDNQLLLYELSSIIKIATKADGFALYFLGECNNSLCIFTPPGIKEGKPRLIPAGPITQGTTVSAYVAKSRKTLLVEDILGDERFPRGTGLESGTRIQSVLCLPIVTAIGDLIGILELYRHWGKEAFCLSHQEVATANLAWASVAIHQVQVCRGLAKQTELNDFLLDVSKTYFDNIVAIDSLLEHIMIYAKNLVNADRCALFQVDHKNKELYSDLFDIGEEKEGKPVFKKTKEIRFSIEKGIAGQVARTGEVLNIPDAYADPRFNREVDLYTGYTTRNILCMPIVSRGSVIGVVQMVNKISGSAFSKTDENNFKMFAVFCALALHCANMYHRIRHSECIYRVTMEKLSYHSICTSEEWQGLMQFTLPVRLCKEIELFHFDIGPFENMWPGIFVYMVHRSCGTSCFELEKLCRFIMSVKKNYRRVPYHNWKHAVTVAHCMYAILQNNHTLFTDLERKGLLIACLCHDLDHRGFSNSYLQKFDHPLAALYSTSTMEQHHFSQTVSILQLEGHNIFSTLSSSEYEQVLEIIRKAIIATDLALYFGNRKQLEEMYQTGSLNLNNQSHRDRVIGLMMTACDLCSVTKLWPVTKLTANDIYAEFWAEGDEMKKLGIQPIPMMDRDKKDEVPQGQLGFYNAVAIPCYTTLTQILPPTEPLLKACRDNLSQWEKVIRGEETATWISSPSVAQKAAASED

Row | SMILES | AC50
1 | O=C(/C=C/c1ccc(O)cc1)CC(=O)/C=C/c1ccc(O)cc1 | 0.295 µM (active)
